Measured values taken from PubChem BioAssay (NCATS).

Experiment: High-throughput drug toxicity screening in the BPDCN cell line Cal-1 (AID 1224825)
Conditions: Cal-1 BPDCN cell viability, qHTS; at 45.8 µM (top of the series) unless noted
Excerpt: Blastic plasmacytoid dendritic cell neoplasm (BPDCN) is a rare, aggressive and largely incurable hematologic malignancy originating from plasmacytoid dendritic cells (pDCs). Although an initial response to chemotherapy is common, BPDCN prognosis is extremely poor and most patients relapse with drug-resistant disease leading to a median overall survival of ~1 year after diagnosis. To explore novel potential therapeutic strategies in BPDCN, we performed a high-throughput drug toxicity screening in BPDCN cell liens, using of a library of 1,912 small molecules, enriched for compounds that are either approved or in early stages of development for cancer therapy.
A total of 500 exponentially growing Cal-1 cells were seeded per well in 5 uL of media (RPMI + Glutamine, without phenol red plus10% FBS and 1X Pen/Strep) into 1536-well solid white high base tissue culture treated Greiner One Bio Plates (789173-F), using a multidrop combi dispenser and a small sterile cassette. Compounds and controls totaling 23nL per well (negative control DMSO and positive control 9.2 uM Bortezomib-final) were immediately added to the plates using a 1536 head pin tool from Kalypsys. The plates were then covered with stainless steel gasket lids from Kalypsys and incubated for 48 hours at 37C under 95% relative humidity with 5% CO2. After 48 hours, the plates were removed and allowed to reach room temperature before 3 uL of Cell Titer Glo reagent (Promega) were added using an Aurora Flying Reagent Dispenser Bioraptor. The plates were then spun at 1000 rpms to remove bubbles and incubated for 15 minutes at room temperature before reading on a ViewLux using a luminescent filter with a 10 second exposure. The relative luciferase units were used to calculated percent activity using DMSO as 100% and Bortezomib as 0%.

Structure (SMILES) | viability (% of control)
NC(=O)c1cnc(-c2ccc(C3(N)CCC3)cc2)c(-c2ccccc2)c1 | 67%
CC=CCC=CCCC(=O)[C@H]1O[C@@H]1C(N)=O | 15.5%
CC(C)=CC[C@@H](O)C1=CC(=O)c2c(O)ccc(O)c2C1=O | 13.2%
CO[C@H]1C=CC=C(C)C(=O)NC2=CC(=O)C(NCCN(C)C)=C(C[C@@H](C)C[C@H](OC)[C@@H](O)[C@@H](C)C=C(C)[C@@H]1OC(N)=O)C2=O | 3.52%
Cc1ccn(-c2ccc(-c3ncco3)cc2)c(=O)c1-c1ccc2nc(N)ncc2c1 | 62.2%
NC1CCC(Nc2nc(Nc3ccc(C(=O)N4CCCCC4)cc3)c3ncn(-c4cccc(F)c4)c3n2)CC1 (stereo not given) | 101%
CC(=O)O[C@]1(C(C)=O)CC[C@@H]2[C@@H]3C[C@H](C)C4=CC(=O)CC[C@]4(C)[C@H]3CC[C@@]21C | 95.7%
COc1ccc2cc(-c3nc(-c4ccc(S(C)=O)cc4)[nH]c3-c3ccncc3)ccc2c1 (stereo not given) | 65.1%
CN[C@@H](C)C(=O)N[C@H]1CN(C(=O)CC(C)C)CC[C@H]2CC[C@@H](C(=O)NC(c3ccccc3)c3ccccc3)N2C1=O | 9.02%
c1ccc2c(Cc3c[nH]c4ccccc34)c[nH]c2c1 | 13.2%
COc1ccc2cccc(CCNC(C)=O)c2c1 | 132%
COC[C@@H](c1ccc(C(F)(F)F)cc1)N1CCN(C2(C)CCN(C(=O)c3c(C)ncnc3C)CC2)C[C@H]1C | 6.85%
O=c1cc(-c2cccc3c2Sc2ccccc2S3)oc(N2CCOCC2)c1 | 35.7%
CC(=NNC(=S)N1CCC1)c1ccccn1 | 9.75%
CN(C)C1CCN(C(=O)c2ccc(NC(=O)Nc3nc(N4CCOCC4)nc(N4CCOCC4)n3)cc2)CC1 | 12.5%
CC=CC[C@@H](C)C(=O)[C@H]1C(=O)N[C@@H](C(C)C)C(=O)N(C)CC(=O)N(C)[C@@H](CC(C)C)C(=O)N[C@@H](C(C)C)C(=O)N(C)[C@@H](CC(C)C)C(=O)N[C@@H](C)C(=O)N[C@H](C)C(=O)N(C)[C@@H](CC(C)C)C(=O)N(C)[C@@H](CC(C)C)C(=O)N(C)[C@@H](C(C)C)C(=O)N1C | 37%
NC1=N[C@@]2(c3cc(NC(=O)c4ccc(F)cn4)ccc3F)COC[C@@H]2CS1 | 12.9%
NC(=O)NN=Cc1ccc([N+](=O)[O-])o1 | 72.8%
N#CC(=C(N)Sc1ccccc1N)C(C#N)=C(N)Sc1ccccc1N | 12.1%
O=C(O)c1ccccc1C(=O)Nc1ccc(-c2ccccc2)cc1 | 111%

Structure (SMILES) | viability (% of control)
COCCOc1nc(-c2ccc(Cl)c(Cl)c2)n(-c2ccc(NC(=O)CCl)cc2)n1 | 37.2%
Cc1nnc(C(C)C)n1C1C[C@H]2CC[C@@H](C1)N2CC[C@H](NC(=O)C1CCC(F)(F)CC1)c1ccccc1 (stereo not given in full) | 104%
CC1(C)CCC(CN2CCN(c3ccc(C(=O)NS(=O)(=O)c4ccc(NCC5CCOCC5)c([N+](=O)[O-])c4)c(Oc4cnc5[nH]ccc5c4)c3)CC2)=C(c2ccc(Cl)cc2)C1 | 24.1%
Cc1c(O)cccc1C(=O)N[C@@H](CSc1ccccc1)[C@H](O)CN1C[C@H]2CCCC[C@@H]2C[C@@H]1C(=O)NC(C)(C)C | 4.13%
CC(=O)OC1C(C)OC(Oc2c(-c3ccc(O)cc3)oc3cc(O)cc(O)c3c2=O)C(O)C1OC(C)=O (stereo not given) | 7.44%
N#Cc1ccc(NC(=O)Nc2ccccc2Br)c2n[nH]nc12 | 14.7%
CCN(CC)CCOc1ccc(C(=C(Cl)c2ccccc2)c2ccccc2)cc1 | 50.6%
O=C(O)[C@H]1O[C@H](Oc2cc3oc(-c4ccccc4)cc(=O)c3c(O)c2O)[C@H](O)[C@@H](O)[C@H]1O | 105%
CO[C@H]1C[C@@H]2CC[C@@H](C)[C@@](O)(O2)C(=O)C(=O)N2CCCC[C@@H]2C(=O)O[C@H]([C@H](C)C[C@@H]2CC[C@H](OCCO)[C@H](OC)C2)CC(=O)[C@H](C)C=C(C)[C@@H](O)[C@@H](OC)C(=O)[C@H](C)C[C@H](C)C=CC=CC=C1C | 12.7%
O=C(O)c1c(Cl)c(Cl)c(Cl)c(Cl)c1-c1c2cc(I)c(=O)c(I)c-2oc2c(I)c(O)c(I)cc12 | 55.1%
O=C(O)c1cc(O)c2c(c1)C(=O)c1cccc(O)c1C2=O | 124% [at 92.2 µM]
C=C1C(=O)OC2C=C(C)CCC=C(C)CCC12 (stereo not given) | 11.5%
O=c1cc(CN2CCOCC2)occ1OCCCCCSc1ccnc2cc(C(F)(F)F)ccc12 | 75.4%
O=c1cc(N2CCOCC2)oc2c(-c3cccc4c3sc3ccccc34)cccc12 | 3.76%
NC(=O)c1cccc2[nH]c(-c3ccc([C@H]4CCCN4)cc3F)nc12 | 19.9%
Cc1c[nH]c(C=C2C(=O)Nc3ccccc32)c1CCC(=O)O | 55.9%
COc1ccc(-c2coc3cc(O)ccc3c2=O)cc1 | 109%
NC(=O)[C@@H](CCC(F)(F)F)N(Cc1ccc(-c2ncon2)cc1F)S(=O)(=O)c1ccc(Cl)cc1 | 93.2%
COc1ccc(-n2c(C)c([N+](=O)[O-])c3ccc(O)cc32)cc1 | 96.3%
CC(C)n1nc(-c2ccc3oc(N)nc3c2)c2c(N)ncnc21 | 8.31%
